Here are results for 40 compounds from PubChem BioAssay (NCATS).

Records with an inconclusive call do not appear. Entries that show only a call come without a potency. Activity calls are given as the source filed them. Calls come from the whole dose curve; as a rule, active = well fitted inhibition curve with a large enough effect; inconclusive = small, poorly fitted or top-dose-only effect; inactive = no such curve, though single readings can be large or run the other way.
Potency is the fitted concentration of half-maximal effect.

This assay can be described thus: qHTS for Inhibitors of ATXN expression: Validation (AID 588378). Note: nearly all actives have a fitted effect of over 75% in size. The settings on record: cell-based ATXN2 expression reporter assay, luminescence; series mostly up to 57.1 µM. From the text: Spinocerebellar ataxia type 2 (SCA2) is a multisystem neurodegenerative disease caused by a dominantly-acting mutation leading to expansion of a polyQ domain in the ataxin-2 protein (ATXN2). SCA2 patients develop progressive ataxia and later lose function in other neuronal systems. Prominent parkinsonian signs develop in some patients. Similar to many neurodegenerative disorders, no symptomatic or disease-modifying treatments are known.
The primary objective of project is to identify compounds inhibiting ATXN2 expression and to test them for efficacy in SCA2 mouse models. To this end, in a collaboration between Dr. Daniel Scoles and scientists at NCGC, a cell-based assay adapted to high-throughput screening has been developed to screen the NIH Molecular Libraries Small Molecule Repository (MLSMR).
NIH Chemical Genomics Center [NCGC]
NIH Molecular Libraries Probe Centers Network [MLPCN]
Assay Submitter (PI): Stefan Pulst and Daniel Scoles, University of Utah
4 ul of HEK293-ATXN2-FFLuc cell suspension (TBD cells/microL in phenol-red free DMEM) are dispensed into Greiner white solid bottom 1536-well assay plates, yielding a final well density of TBD cells/well. Plates are incubated for 2 hrs at 37 degrees C in 5% humidified CO2 to allow cell attachment. Compounds are then transferred via Kalypsys pin tool equipped with 1536-pin array (10nl slotted pins, V&P Scientific, San Diego, CA). In addition, duplicate serial dilutions of the control compounds ChemBridge 5553825, a previously identified ATXN2 expression inhibitor, and a known luciferase inhibitor, are pin-transferred. After incubation at 37 degrees C in 5% humidified CO2 for 24 hrs, CellTiter-Fluor reagent (1 ul) (Promega, Madison, WI) is then added and plates are incubated for 30 minutes, before being transferred to a ViewLux high-throughput CCD imager (PerkinElmer), wherein single end-point fluorescence measurements are acquired using the 405 nm excitation/525 nm emission filter set to assess cell viability. Next, Bright-Glo luciferase substrate detection reagent (3 ul) (Promega, Madison, WI) is added to each well and incubated for an additional 5 minutes. Luminescence is then measured on the ViewLux imager equipped with a clear emission filter using a 2 sec exposure.
For the compound `NC[C@H]1O[C@@H](n2cnc3c(N)ncnc32)[C@H](O)[C@@H]1O`, the Potency entry is “inactive”. In the case of `CCC1C(=O)OCC1Cc1cncn1C` (stereo not given), the Potency entry was “inactive”. As for `NCCSSCCN`, the Potency result was “inactive”.

With `NC(N)=NC(=O)c1nc(Cl)c(N2CCCCCC2)nc1N`, the Potency entry was “inactive”. In the case of `CN1CCC[C@H]1c1cccnc1`, the Potency result was “inactive”. In the case of `NC(=S)NCCC[C@H](N)C(=O)O`, the Potency entry was “inactive”.

For the compound `O=c1[nH]c2cc([N+](=O)[O-])c([N+](=O)[O-])cc2[nH]c1=O`, the Potency entry is “inactive”.

Regarding `O=C(/C=C/c1ccc(O)c(O)c1)OCCc1ccccc1`, the Potency result is “inactive”. Under `O=[N+]([O-])c1ccc2c(c1)S(=O)(=O)C=C2` stands 6.31 µM (active); under `COc1cccc(C(=O)NCCN2CCN(c3ccc(Cl)cc3)CC2)c1`, “inactive”; under `Cc1cc(NC2CCCCC2)nc(-n2nc(C)cc2C)n1`, “inactive”.

For the compound `COc1cc2nc(N3CCN(C(=O)OCc4ccccc4)C(C(=O)NC(C)(C)C)C3)nc(N)c2cc1OC` (stereo not given), the Potency entry was “inactive”. Under `CCCCCCCCCCCCCCCCCC(=O)OC(CC(=O)O)C[N+](C)(C)C` (stereo not given) stands “inactive”; under `O=C(O)CC1CC(c2ccccc2)=NO1` (stereo not given), “inactive”; under `CCCCN1CCC(n2c(=O)[nH]c3ccccc32)CC1`, “inactive”.

Consider `NO`, for which the Potency entry is “inactive”. For the compound `O=C1NC(=O)/C(=C/c2ccc(-c3ccc(F)cc3O)o2)S1`, the Potency result was “inactive”. Take `Oc1cc(O)cc(/C=C/c2ccc(O)c(O)c2)c1`: the Potency result was “inactive”. Under `Cc1nc2sccn2c(=O)c1CCN1CCC(=C(c2ccccc2)c2ccc(F)cc2)CC1` stands “inactive”. Under `CSc1ccccc1N1CCN(CCCCCC(=O)NC2CCCc3ccccc32)CC1` (stereo not given) stands 22.4 µM (active); under `Nc1ncnc2c1c(I)cn2[C@@H]1C[C@H](N)[C@@H](O)[C@H]1O`, 10 µM (active).

With `OC[C@H]1O[C@@H](n2cnc3c(NC4CCCC4)ncnc32)[C@H](O)[C@@H]1O`, the Potency entry was “inactive”.

Regarding `COc1cccc(OC)c1OCCNCC1COc2ccccc2O1` (stereo not given), the Potency entry is “inactive”.

Turning to `CCN(CC)c1ncnc2c1ncn2[C@@H]1O[C@H](COP(=O)(O)OP(=O)(O)C(Br)(Br)P(=O)(O)O)[C@@H](O)[C@H]1O`, the Potency result is “inactive”. Under `Clc1ccc(N2CCN(Cc3cc4ccccn4n3)CC2)cc1` stands “inactive”. As for `CO/S(=N\S(=O)(=O)c1ccc(Cl)cc1)c1ccc([N+](=O)[O-])cc1` (stereo not given), the Potency entry is “inactive”. With `CN1C2CC(OC(=O)[C@H](CO)c3ccccc3)CC1C1OC12` (stereo not given in full) the entry was “inactive”. `Cn1c(=O)c2[nH]c(-c3ccccc3)nc2n(C)c1=O`: the Potency result is “inactive”. Under `NCCCCC(=O)O` stands “inactive”; under `N=C(N)SCCc1ccc(CCSC(=N)N)cc1`, “inactive”. With `CN(C)C(N)=NCCC[C@H](N)C(=O)O` the entry was “inactive”; with `O=C(Nc1cccc(C(=O)Nc2ccc(S(=O)(=O)O)c3cc(S(=O)(=O)O)cc(S(=O)(=O)O)c23)c1)Nc1cccc(C(=O)Nc2ccc(S(=O)(=O)O)c3cc(S(=O)(=O)O)cc(S(=O)(=O)O)c23)c1`, “inactive”; with `O=C(O)c1cc(=O)c2c(Cl)cc(Cl)cc2[nH]1`, “inactive”. With `O=C1NC(=O)/C(=C/c2ccc3nccnc3c2)S1` the entry was “inactive”.

As to `O=C(O)CNC(=O)C(CS)Cc1ccccc1` (stereo not given), the Potency entry was “inactive”. Under `CC1OC1P(=O)(O)O` (stereo not given) stands “inactive”; under `O=C(c1ccc(OCCCc2cnc[nH]2)cc1)C1CC1`, “inactive”; under `NCCCS(=O)(=O)O`, “inactive”. As for `Nc1nc(Nc2ccccc2)nc2c1ncn2[C@@H]1O[C@H](CO)[C@@H](O)[C@H]1O`, the Potency entry is “inactive”. `O=C(c1cc(O)c(O)c([N+](=O)[O-])c1)c1ccccc1F`: the Potency result was “inactive”.
